# Most compounds without a hit are left out; they make up all but 4.6% or so of the library.
# D1 agonist: human D1 receptor agonism; 1% of 360,000 active; HEK293 T-REx D1 cells, calcium flux, agonist mode; activation, % at 2 µM; P21728; also: 0% is about no effect
#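 Agonism was scored from calcium flux recorded over 180 s (1 read/s) after pintool compound addition, following a 10-cycle baseline. Cells were inducible force-coupled HEK293 TREx D1, plated overnight at 30 C and loaded with no-wash calcium dye.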
# D1 antag: human D1 dopamine receptor antagonism; HEK293 TREx D1 cells, calcium flux, dopamine EC80; active compounds read low; activity change, negative = inhibition, % at 10 µM; 3.2% of 360,000 active; in the data active = activity change below about -30%; also: % is scaled to controls: 0 for no effect and ±100 for the full control effect
#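 Inducible Hek293 Trex D1 cells (tetracycline, overnight, 30 C). Calcium dye 30–90 min RT. Antagonist mode: EC80 dopamine added after 180 s compound read.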
# TRHR agonist: agonists of human TRH receptor. P34981. TRHR cells, calcium flux fluo-8, FDSS agonist mode. activation, % at 2 µM. 0.18% of 360,000 active; also: 0% is about no effect
# Target sequence (P34981 whole entry, looked up): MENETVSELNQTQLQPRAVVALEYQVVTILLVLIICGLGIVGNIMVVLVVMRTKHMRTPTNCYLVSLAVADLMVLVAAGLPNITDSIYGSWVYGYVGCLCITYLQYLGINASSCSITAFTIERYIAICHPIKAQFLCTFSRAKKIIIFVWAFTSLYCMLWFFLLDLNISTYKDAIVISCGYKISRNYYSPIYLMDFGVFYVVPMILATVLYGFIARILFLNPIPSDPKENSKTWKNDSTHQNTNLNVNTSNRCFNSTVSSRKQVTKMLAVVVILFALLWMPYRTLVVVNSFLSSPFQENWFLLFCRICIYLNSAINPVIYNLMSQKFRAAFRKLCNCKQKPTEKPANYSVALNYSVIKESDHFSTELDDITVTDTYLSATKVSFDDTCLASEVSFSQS
#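 TRHR-expressing cells loaded with fluo-8 calcium dye; 23 nL library compound pin-transferred, kinetic FDSS fluorescence (Ex 480/Em 530) recorded about 180 s for agonist-induced calcium release, before a 10 nM TRH EC20 addition for potentiator mode.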
# TRHR PAM: allosterically enhances the human TRH receptor; P34981; TRHR cells, fluo-8 calcium fluorescence, EC20 TRH enhancement; enhancement, % at 2 µM; 0.66% of 360,000 active; AID 493056; in the data active = enhancement above about 30%; also: 0% is about no effect
#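 TRHR-expressing cells loaded with fluo-8 calcium dye were read kinetically (ex 480/em 530) during compound addition, then stimulated with an EC20 of TRH (10 nM final). Enhancement of the Gq-mediated intracellular calcium response was scored.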
# D1 PAM: potentiators of human D1 dopamine receptor. 0.036% of 360,000 active. P21728. HEK293 TREx D1 cells, calcium flux, dopamine EC20 potentiation. potentiation, % at 10 µM; in the data active = potentiation above about 30%; also: 0% is about no effect
# * marks the source's active call; other numbers are inactive results; ! = a repeat was not active. Rule as the data show it, unless noted: active = activation above about 30%; inactive = the rest.
SMILES,D1 agonist,D1 antag,TRHR agonist,TRHR PAM,D1 PAM
CCOC(=O)C1=C(N)Oc2cc(C)[nH]c(=O)c2C1c1ccncc1 (centres undefined),4.5,9.4,0.2,-4.8,-3.5
Cc1cc2c(s1)c1cnn(Cc3ccc(C)c(F)c3)c(=O)c1n2C,1.7,-26.9,-0.1,6.9,4.0
Cc1cccc(N2C(=O)N(CC(=O)C(C)(C)C)c3ccccc3S2(=O)=O)c1C,0.4,-24.8,0.1,-5.6,0.7
COc1ccc(N2C(=O)CN=C2Nc2nc(C)cc(C)n2)cc1,3.9,-4.1,-1.9,-0.4,-0.5
Cc1cccc(Nc2n[nH]c(C)c2[N+](=O)[O-])c1,20.1,-37.4*,-0.3,-6.5,-6.9
CCCc1cc(-c2[nH]ncc2-c2ccc3c(c2)OCCCO3)c(O)cc1OC,36.6*,-26.9,-0.5,-6.3,-1.4
CCN(CC)CCNC(=O)c1ccc2c(c1)NC(=O)c1ccccc1S2,0.7,-30.5*,1.6,-3.7,-3.5
CCCS(=O)(=O)N1CC(=O)N(c2cc(C)cc(C)c2)C(C)(C(=O)NC2CCCCCC2)C1 (centres undefined),-1.7,-31.2*,-0.5,-4.1,-0.5
Clc1ccc(Cn2c(-c3cccnc3Cl)nc3ccccc32)cc1,2.1,-44.8*,0.6,-4.1,-6.6
COc1ccccc1N(C)S(=O)(=O)c1ccc(C(=O)Nc2ccc3nc(C)sc3c2)cc1,9.1,-44.4*,1.2,1.8,-0.8
Cc1cccc2sc(N(CCCN(C)C)C(=O)CCc3ccccc3)nc12,22.5,-23.6,4.6,16.0,-10.3
CCOc1ccc(C(=O)NCCS(=O)(=O)N2CCN(c3ccccc3F)CC2)cc1OCC,0.2,-2.9,-0.9,1.9,-0.9
Cc1ccc2[nH]c(CSc3nnc(NC(=O)COc4ccccc4)s3)cc(=O)c2c1,0.4,-4.8,-0.6,5.2,-4.7
COCCCNC(=O)Cn1nc(N2CCN(c3ccccc3)CC2)ccc1=O,4.4,1.7,-0.6,1.7,-3.4
Cc1nc(C/C(=N\N)c2ccc(O)cc2O)cs1,3.5,-31.6*,1.1,-1.7,-2.8
COC(=O)C1=C(C)N(C(C)C)C(=O)C1(NC(=O)c1ccccc1OC)C(F)(F)F (centres undefined),2.6,-8.4,-2.7,1.0,-3.6
O=C(CNC(=O)c1ccccc1)OC(Cc1ccccc1)C(=O)Nc1cc(C(F)(F)F)ccc1Cl (centres undefined),3.5,-5.5,-2.7,-7.3,-3.1
COc1ccc(-c2cc(C(F)(F)F)nc(SCC(=O)NCc3ccc(F)cc3)n2)cc1,2.7,8.5,0.9,8.1,-0.1
COc1cccc(CNC(=O)c2ccc3nc(CCc4ccccc4)oc3c2)c1OC,48.3*,-31.9*,0.1,-0.1,-2.5
Cc1ccc(C2C(C#N)=C(N)Oc3n[nH]c(C)c32)cc1 (centres undefined),0.7,8.1,-0.1,2.5,-7.7
CCc1ccc(S(=O)(=O)c2nnn3c2nc(Nc2cc(OC)cc(OC)c2)c2cc(Cl)ccc23)cc1,0.0,1.6,-0.1,3.3,-3.9
Cc1ccn2c(Nc3c(C)cccc3C)c(-c3ccc(Cl)s3)nc2c1,33.7*,1.1,12.3,-3.3,-3.6
CCOC(=O)C1=C(N)Oc2c(c(=O)[nH]c3ccccc23)C1c1ccccc1 (centres undefined),2.9,-87.4*,-1.3,5.7,-3.3
O=C(Nc1cccc(Cl)c1)c1c(NC(=O)C(F)(F)F)sc2c1CCCC2,16.3,-34.6*,4.7,-7.9,-2.8
COC(=O)c1cc(-c2ccccc2)c2c(=O)n(C)c(=O)n(C)c2n1,1.4,-3.1,-0.3,-3.8,-1.6
SMILES,D1 agonist,D1 antag,TRHR agonist,TRHR PAM,D1 PAM
CNC(=S)N(CCO)Cc1cc2cc3c(cc2[nH]c1=O)OCCO3,3.0,13.9,-0.2,9.8,-1.2
CCCOc1ccc(C(=O)CCC(=O)Nc2ccc(N3CCN(C)CC3)cc2)cc1,4.7,-79.5*,-0.2,2.2,-19.9
Cc1ccc(Cn2ccn(CC(=O)Nc3c(C)cc(C)cc3C)c(=O)c2=O)cc1,-0.6,-19.0,-0.4,-9.2,-0.3
COc1ccc(OC)c(NC(=O)CCc2nc(-c3ccc(C)cc3)no2)c1,12.5,4.5,-1.2,3.0,-0.3
Clc1ccc(OCCCn2cncn2)cc1Cl,56.0*,-28.1,-0.2,5.0,-18.7
COc1ccc(NC(=O)CC2Oc3ccccc3NC2=O)cc1 (centres undefined),0.5,-40.2*,0.1,2.3,-15.8
Cc1ccc(CNC(=O)c2c(-c3cccc(Br)c3)noc2C)o1,0.5,6.3,-0.8,7.1,-0.5
CC1Oc2ccccc2C=C1/C=N/NC(=O)c1ccccc1O (centres undefined),16.9,-39.6*,-0.2,2.6,-1.1
Cc1ccc2c(c1)C1CN(C)CCC1N2S(=O)(=O)c1ccc(C(C)C)cc1 (centres undefined),3.3,-31.1*,1.3,-0.4,-5.8
Cn1cc(S(=O)(=O)N2CCCCCC2)cc1C(=O)N1CCN(c2ccccc2F)CC1,0.5,2.1,-0.1,-18.9,-0.1
Cc1[nH]nc(Nc2ccc(Br)cc2)c1[N+](=O)[O-],10.3,-35.8*,0.4,-7.8,-9.8
CC1CCCCC12NC(=O)N(CC(=O)N1CCN(S(=O)(=O)Cc3ccccc3)CC1)C2=O (centres undefined),0.8,-35.3*,0.6,8.6,-5.3
CC(C)NC(=O)Cn1c(SCC(=O)N2CCc3ccccc3C2)nc2ccccc21,1.8,11.9,-0.3,-11.5,0.5
O=C(Nc1ccccc1)c1cccc(S(=O)(=O)Oc2ccc([N+](=O)[O-])cc2)c1,17.7,-30.2*,-1.9,2.9,-4.7
CC(=O)N1CCC(N(CCN2CCOCC2)C(=S)Nc2ccc(C)cc2C)CC1,3.5,-30.9*,0.6,2.2,-4.7
c1ccc(CCCCN2CCN=C2Nc2ccccc2)cc1,5.3,3.5,0.2,31.7*,1.4
Cc1cc(C(C)(C)CC(C)(C)C)ccc1OCCOCC[N+](C)(C)Cc1ccccc1,100.6*,7.9,0.4,-4.0,-1.4
CN1/C(=C\C(=O)c2cccc(S(=O)(=O)N3CCCCC3)c2)C(C)(C)c2ccccc21,1.4,-4.5,0.5,30.2*,-6.6
Cn1cc(C=C2C(=O)OC3(CCCCC3)OC2=O)c2ccccc21,2.0,-30.4*,11.6,-11.1,-3.1
O=C(Oc1ccc(-c2ccccc2)cc1)N1CCOCC1,8.3,-32.1*,0.2,1.1,-3.6
Cc1ccc(NS(=O)(=O)c2cc(C(=O)N3CCCC3)ccc2C)cc1C,0.9,2.0,-0.6,-0.8,-4.4
N#Cc1c(NC(=S)NC(=O)c2ccccc2)sc2c1CCCC2,2.0,17.7,0.2,-2.2,0.6
O=C(COC(=O)COc1ccc2ccccc2c1)NCC(F)(F)F,25.5,-31.5*,0.0,-7.0,2.8
Cc1onc(-c2ccccc2)c1C(=O)Nc1ccc(S(=O)(=O)Nc2nccs2)cc1,1.0,-40.2*,0.3,-4.3,-4.5
CCOc1ccc(NS(=O)(=O)c2ccc3[nH]c4c(c3c2)CCCC4)cc1,-0.4,-51.5*,0.0,5.7,1.4

# Screens from PubChem.
